From PubChem BioAssay come the findings set out here.

“And” between values parts separate entries of the source, which are not always exact repeats. Equal entries are not always repeated. The source made the active and inactive calls. Unless noted, how the calls were made is not given here.

Test [1] is described as follows: stimulators of nuclear beta-catenin in C2C12, primary screen, imaging, WNT3A-conditioned medium, mouse C2C12, NPC library (AID 1117326; in the data active means nuclear beta-catenin stimulation mostly above about 4.2%, no sharp cut-off; inactive means mostly below about 10%). Conditions: stronger effect = higher value.
The nature of test [2]: stimulators of insulin release from INS-1E, primary screen, cell-based, 5 mM glucose, NPC library (AID 1117329;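 active means compound raises insulin release from rat beta cells at 5 mM glucose, no numeric limit stated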). Conditions: rat INS-1E insulin secretion, at 10 µM, stronger effect = higher value.
Test [3] can be described thus: growth inhibition of GSK3B-pretreated HCT116 cells – cell-based, CellTiter-Glo, 0.2 to 20 µM (AID 1117336;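 active means compounds lowering colon cancer cell viability after pretreatment blocking the GSK3B kinase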). Conditions: HCT116 viability after GSK3B inhibitor, at 20 µM, stronger effect = higher value.
The nature of test [4]: inhibition of endothelial tube formation, primary screen, imaging, VEGF stimulated, CD31 staining, tube area, NPC library (AID 1117340;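 active means compound that reduces growth-factor-driven endothelial tube area in a mixed cell culture, no cutoff stated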). To be noted: VEGF-stimulated ADSC/ECFC co-culture, at 10 µM, stronger effect = higher value.
A short description of test [5]: glucagon-like peptide 1 release enhancers, primary assay, NCI-H716 cell line, NPC library (AID 1117341;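 active means compound raises GLP1 secretion from the human gut endocrine cells, with no numeric limit stated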). To be noted: NCI-H716 cells, at 10 µM, stronger effect = higher value.
The nature of test [6]: HCT116 colon cancer cell growth inhibition, primary screen, CellTiter-Glo luminescence, NPC library (AID 1117342;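 active means compounds that lower survival of HCT116 colon cancer cells in the luminescence readout, no numeric limit stated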). To be noted: at 20 µM (top of the series).
The nature of test [7]: CellTiter-Glo luminescent readout of SW480 viability loss, NPC library primary (AID 1117343;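 active means compounds that lower viability of the colon cancer cells in the luminescence readout, with no numeric limit stated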). Conditions: CellTiter-Glo luminescence; at 20 µM (top of the series) unless noted.
A short description of test [8]: decreased DLD-1 cellular survival, CellTiter-Glo luminescent readout, NPC compound collection, primary HTS (AID 1117346;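 active means compounds that lower survival of DLD-1 colon cancer cells in the luminescence readout, no cutoff given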). To be noted: DLD-1 viability, CellTiter-Glo luminescence; at 20 µM (top of the series).
A short description of test [9]: sensitizers of A549 cells to miR-34 induction, primary screen, imaging, A549 dox-inducible miR-34, nuclei and caspase counts (AID 1347080;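 active means compounds whose cell count with miR-34 switched on is under 0.7 times the count with it off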). Conditions: A549 miR-34 inducible, Hoechst nuclei count, 48 h.
A short description of test [10]: survival rescue of mitochondrial mutant cells in low glucose, primary screen, MELAS cybrids, Rieske KO mouse fibroblasts, CellTiter-Glo (AID 1508586;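 active means mean z-score across replicates of 1.96 or higher in either the MELAS or the Rieske mutant cell line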;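 further: z relative to plate mean and SD of compound and empty wells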).
In test [11] the test system is Hepatitis C virus NS3 helicase. The test is described as follows: HCV NS3 helicase inhibitors, primary screen, biochemical, fluorescence polarization, LOPAC1280 library (AID 687035; in the data active means inhibition above about 37%). To be noted: Purified HCV NS3 helicase, Cy5-dT15 ssDNA binding fluorescence polarization; stronger effect = higher value; concentration not given here.
Test [12] is described as follows: Cy5 fluorescence quenching or enhancement artefacts, artefact control for HCV NS3 helicase inhibitor project, biochemical, LOPAC1280 (AID 687037). To be noted: Cy5-DNA-NS3h complex fluorescence interference counterscreen.
Test [13] can be described thus: phospholipid biosynthesis inhibitors in animal cells, primary screen, cell-based, LOPAC library, screen 4 (AID 1347384). Conditions: phospholipid biosynthesis inhibition screen, at 10 µM.
The nature of test [14]: viability rescue of complex I mutant cybrids, primary screen, cell-based, galactose medium, ATP luminescence (AID 1645843;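 active means z-score of at least 1.8 in each of two replicates, scored against plate mean and spread of sample wells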;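 further: positive z means more ATP and so rescue of galactose-driven cybrid death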). To be noted: complex I mutant cybrid cells, 72 h, stronger effect = higher value.
The nature of test [15]: liver-stage malaria parasite growth inhibition, primary screen, cell-based, HepG2, luciferase luminescence, HepG2 viability (AID 624349; in the data active means parasite load remaining mostly below about 12%, no sharp cut-off; inactive means mostly above about 10%;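 further: 100% = mean of DMSO negative control wells on the same plate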). Conditions: P. berghei liver stage in HepG2, luciferase luminescence, concentration not given here; parasite load remaining: stronger effect = lower value; viability: measured here: HepG2 viability without parasites.
Where [16] appears, read: stronger effect = lower value, cell number ratio, induced over uninduced.
[17] abbreviates: measured here: relative caspase fold change +Dox/-Dox.
The mark [18] stands for this setting: measured here: total cells with miR-34 induction, stronger effect = lower value.
Setting [19] is: measured here: total cells without miR-34 induction.
Setting [20] is: MELAS cybrid survival, CellTiter-Glo 48 h, stronger effect = higher value.
Where [21] appears, read: Rieske KO mouse fibroblast survival, CellTiter-Glo 72 h.

As for `O=C(NCC1CN(c2ccc(N3CCOCC3=O)cc2)C(=O)O1)c1ccc(Cl)s1` (configuration not stated), the nuclear beta-catenin stimulation in test [1] (at 10 µM) was 1.8% (inactive); in test [1] (stimulation, at 2 µM) it was -0.7%. In [2], the insulin secretion stimulation is 0.5% (inactive). Further, the viability decrease in [3] was 55.9% (active). In addition, the tube area decrease in test [4] is -0.6% (inactive). The GLP1 secretion stimulation in test [5] is -0.6% (inactive). In addition, the inhibition of viability in [6] was 51.2% (active). The figures for the viability decrease (inhibition) in test [7] and in test [8] were -16% (inactive) and 9.9% (inactive), respectively. The fold change in test [9] (setting [16]) is 0.99 (inactive); in [9] (setting [17]), 0.417. Moreover, the cell count in [9] (setting [18]) came out at 7630; in [9] (setting [19]) it was 7700. Moreover, the z-score in [10] (setting [20]) is -0.316 (inactive); in [10] (setting [21]), -0.0771.

With `Nc1cc(=O)[nH]c(N)n1`, the inhibition in [11] is 1% (inactive). Further, the fluorescence ratio (interference) in test [12] is 1.1 (inactive). Besides, the nuclear beta-catenin stimulation in test [1] (at 10 µM) was 1.3% (inactive); in test [1] (stimulation, at 2 µM) it was 1.3%. In addition, the insulin secretion stimulation in test [2] was -1.5% (inactive). The viability decrease in test [3] is 7.7% (inactive). In addition, in test [4], the tube area decrease is -14.1% (inactive). In addition, the GLP1 secretion stimulation in test [5] is -2.3% (inactive). In addition, the inhibition of viability in test [6] is -16.3% (inactive). The viability decrease (inhibition) in [7] was 71.1% (active); in [8], 13.6% (inactive). The fold change in test [9] (setting [16]) was 0.958 (inactive); in test [9] (setting [17]), 1.28. Moreover, the cell count in [9] (setting [18]) amounted to 9880; in [9] (setting [19]), 10300. The molecule was classed as inactive in test [13]. In addition, the z-score in [14] was 0.355 (inactive).

`O=C(O)CN(CCOCCOCCN(CC(=O)O)CC(=O)O)CC(=O)O`: in test [11], the inhibition is -1% (inactive). Further, the fluorescence ratio (interference) in [12] is 1 (inactive). Further, the nuclear beta-catenin stimulation in [1] (at 10 µM) is 0% (inactive); in [1] (stimulation, at 2 µM), 0%. The insulin secretion stimulation in test [2] was 1.45% (inactive). The viability decrease in [3] was 16.3% (inactive). The tube area decrease in test [4] was 6.4% (inactive). Besides, the GLP1 secretion stimulation in test [5] was 1.8% (inactive). In addition, the inhibition of viability in test [6] was 5.2% (inactive). Further, the viability decrease (inhibition) in [7] is -13.8% (inactive); in test [8], 1.8% (inactive). Further, the fold change in test [9] (setting [16]) was 0.942 (inactive); in [9] (setting [17]), 1.12. Moreover, the cell count in test [9] (setting [18]) is 9820; in test [9] (setting [19]), 10400. Further, in [13], the outcome was inactive. Further, the z-score in [14] was 0.34 (inactive).

Regarding `CC(C)(C)c1ccc(C(=O)CCCN2CCC(OC(c3ccccc3)c3ccccc3)CC2)cc1`, the inhibition in [11] was 3% (inactive). Moreover, the fluorescence ratio (interference) in test [12] is 1 (inactive). Also, the nuclear beta-catenin stimulation in [1] (at 10 µM) is 0.6% (inactive); in [1] (stimulation, at 2 µM) it was 11.9%. Further, in test [2], the insulin secretion stimulation is 1% (inactive). Also, in [3], the viability decrease is 111% (active). For the same molecule, in [4], the tube area decrease is 102% (active). In addition, in test [5], the GLP1 secretion stimulation is 6% (inactive). The inhibition of viability in [6] was 114% (active). The results for the viability decrease (inhibition) in [7] and in test [8] were 133% (active) and 101% (active), respectively. Besides, the fold change in [9] (setting [16]) is 1.42 (inactive); in test [9] (setting [17]), 0.93. The results for the cell count in [9] (setting [18]) and in test [9] (setting [19]) were 1290 and 913, respectively. The outcome in test [13] was inactive. For the same molecule, in test [14], the z-score is -0.865 (inactive).

`CC(=O)[C@@]1(O)CC[C@H]2[C@@H]3CCC4=CC(=O)CC[C@]4(C)[C@H]3CC[C@@]21C`: the parasite load remaining in [15] is 0.96% (inactive). In addition, the viability in [15] came out at 66%. Moreover, the inhibition in [11] was 0% (inactive). In addition, the fluorescence ratio (interference) in test [12] was 1 (inactive). The nuclear beta-catenin stimulation in test [1] (at 10 µM) was 1.2% (inactive); in test [1] (stimulation, at 2 µM) it was 2.3%. In test [2], the insulin secretion stimulation is 0.95% (inactive). In test [3], the viability decrease is 14.3% (inactive). Also, in [4], the tube area decrease was -5.3% (inactive). Moreover, the GLP1 secretion stimulation in [5] is 2% (inactive). The inhibition of viability in test [6] is 20.1% (inactive). For the same molecule, the viability decrease (inhibition) in test [7] is 10.2% (inactive); in [8], -4.1% (inactive). Besides, the fold change in test [9] (setting [16]) is 0.967 (inactive) and 0.853 (inactive); in test [9] (setting [17]), 1.72 and 1.68. The cell count in test [9] (setting [18]) was 8400 and 8890; in test [9] (setting [19]), 8690 and 10400. Also, the molecule was called inactive in [13]. For the same molecule, the z-score was -0.428 (inactive) in test [10] (setting [20]); 0.151 in test [10] (setting [21]); -0.055 (inactive) and -1.24 (inactive) in [14].
